Hits are enriched below; roughly 2.4% of the tested compounds scored in any of these assays.
D2 ag-1 – activates the human D2 dopamine receptor; P14416; DiscoveRx PathHunter D2 beta-arrestin, luminescence, 90 min; 100% = 57 uM dopamine signal; activation, % (no concentration beside the values); 0.084% of 360,000 active; AID 624465; in the data active means activation above about 40%; inconclusive means between about 15% and that limit
Target sequence (P14416 whole entry, looked up): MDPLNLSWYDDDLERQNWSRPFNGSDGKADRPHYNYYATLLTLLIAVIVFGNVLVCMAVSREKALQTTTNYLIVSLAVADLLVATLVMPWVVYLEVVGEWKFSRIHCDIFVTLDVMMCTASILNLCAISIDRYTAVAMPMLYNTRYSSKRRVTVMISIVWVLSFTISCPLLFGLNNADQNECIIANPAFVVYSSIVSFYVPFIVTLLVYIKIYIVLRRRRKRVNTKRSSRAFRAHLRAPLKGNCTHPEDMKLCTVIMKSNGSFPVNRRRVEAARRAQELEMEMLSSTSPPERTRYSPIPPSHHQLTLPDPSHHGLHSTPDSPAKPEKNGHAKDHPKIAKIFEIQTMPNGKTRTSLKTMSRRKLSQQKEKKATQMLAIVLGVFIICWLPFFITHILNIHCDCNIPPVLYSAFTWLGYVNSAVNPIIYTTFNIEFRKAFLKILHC
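DiscoveRx PathHunter D2 beta-arrestin cells (2,100/well) attached overnight, then compound-stimulated 90 min at 37 C in HBSS/10 mM HEPES/0.1% Tween-20 buffer; beta-galactosidase complementation read by luminescence after 1 h at ambient temperature. Dopamine 57 uM final (EC100) as control.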
D2 PAM-1 – positive allosteric modulators of human D2 dopamine receptor. P14416. HEK293 T-REx D2, calcium flux, EC20 dopamine potentiation. potentiation, % at 10 µM. 0.34% of 340,000 active. AID 485347;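 active means potentiation over 3 SD above the plate norm, cut at about 30% in these data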; further: 0% is about no effect
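Potentiation of an EC20 dopamine calcium response measured kinetically over 180 s, after a preceding 180 s compound-only read flagging agonists. Cells: inducible Hek293 Trex D2 line, 4000/well, cultured overnight at 30 C before dye loading.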
D2 ag-2 – agonists of human D2 dopamine receptor. activation, % at 2 µM. 0.53% of 340,000 active. P14416. HEK293 T-REx D2 cells, calcium flux agonist mode;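 active means activation over 3 SD above normal in the single-dose calcium agonist read, cut at about 30% in these data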; further: 0% is about no effect
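Calcium-flux readout, 1 cycle/sec over 180 s following compound pin transfer, in inducible HEK293 Trex D2 cells (force-coupled); dopamine controls included. Positive calcium responses during this window marked compounds as potential agonists.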
D2 antagonist – D2 dopamine receptor (human) antagonism. P14416. HEK293 TREx D2 cells, calcium flux, dopamine EC80. inhibition, % at 10 µM. 2% of 340,000 active; in the data active means inhibition above about 30%; inactive means below that, where a call was filed; further: 0% is about no effect
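Tetracycline-induced HEK293 T-REx cells expressing D2 force-coupled to calcium signalling were dye-loaded, exposed to compound for 180 s, then challenged with an EC80 of dopamine; calcium flux was followed kinetically for a further 180 s.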
D2 PAM-2 – potentiates the human D2 dopamine receptor allosterically; P14416; DiscoveRx D2 beta-arrestin cells, luminescence, 90 min; 100% = 57 uM dopamine signal; potentiation, % (test concentration not listed); 0.23% of 360,000 active; in the data active means potentiation above about 50%; inconclusive means mostly about 30% to 49%
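PathHunter D2 cells, attached overnight at 37 deg C, received compound in DMSO plus dopamine at EC20 (50 nM final) for 90 min at 37 deg C. Beta-arrestin recruitment was read as luminescence after 1 h with detection reagent at ambient temperature.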
Starred values were filed as active, the others as inactive; u = inconclusive; x = no result shown.

SMILES	D2 ag-1	D2 PAM-1	D2 ag-2	D2 antagonist	D2 PAM-2
O=[N+]([O-])c1cccc(C2Nc3cccc4cccc(c34)N2)c1	u	-2.7	0.2	-6.5	105.4*
Cc1c(C)n(C(=O)CN2CCN(c3ccccc3)CC2)c2ccccc12	-4.5	18.7	0.7	-6.8	-8.6
CCN1CCc2c(C#N)c(N3CCCCC3)nc(NCc3ccccc3)c2C1	-1.5	-22.1	-0.3	11.1	-28.4
Cc1cc(C(=O)COC(=O)c2cc(O)c3ccccc3c2O)c(C)n1CC1CCCO1 (centres undefined)	u	-2.7	1.5	7.7	82.7*
O=C(Nc1ccnn1C1CCN(Cc2ccccn2)CC1)c1cccc(F)c1	-2.2	4.8	1.7	8.9	-9.7
CNC(=O)CSc1nnc(COc2ccc([N+](=O)[O-])cc2)n1C	-1.9	x	-0.9	75.9*	0.9
O=c1c2ccsc2ncn1Cc1ccc(Cl)cc1	-8.3	2.9	0.8	38.0*	-2.0
O=C1C=C(c2cccs2)C[C@H](c2ccccc2)[C@H]1n1nnc([N+](=O)[O-])n1	u	7.2	-1.0	-10.2	92.2*
NC(=O)C1=C[C@H](c2ccc3c(c2)OCO3)C[C@H](OCc2ccc(CO)cc2)O1	1.0	-6.6	0.0	33.1*	-7.8
O=[N+]([O-])c1nn(-c2ccc3c(c2)OCCO3)n(O)c1=NC1CCCCC1	u	-3.2	0.8	7.4	117.7*
COC(=O)[C@]1(CC(C)C)N[C@H](c2ccc(SC3CCCCC3)c(OC)c2)[C@@H]2C(=O)N(C)C(=O)[C@@H]21	-0.6	32.3*	-0.2	0.2	-7.8
CC(C)(O[C@@H]1O[C@H](CO)[C@@H](O)[C@H](O)[C@H]1O)[C@H]1Cc2cc3ccc(=O)oc3cc2O1	-3.9	-7.3	1.5	-10.1	-4.9
O=C1N(Cc2ccccc2F)c2ccccc2C12OCCCO2	-3.0	39.7*	0.3	-3.7	-12.3
CC(O)(CS(=O)(=O)c1ccc(Br)cc1)c1ccccc1 (centres undefined)	6.9	-8.0	0.0	31.2*	4.2
Cc1ccc(-c2cc(C(F)F)nc(NCc3cccnc3)n2)cc1	-2.1	42.0*	0.7	1.4	-22.9
CSCCC(NC(=O)c1ccccc1)C(=O)NC1CC1 (centres undefined)	-2.9	-0.8	-0.5	11.4	-16.0
CC1CCCCN1C(=O)c1ccccc1NC(=O)c1ccco1 (centres undefined)	-0.7	31.3*	-1.8	12.3	-15.5
CCn1cnc2sc(C(=O)N(Cc3ccc(N(C)C)cc3)Cc3ccco3)c(C)c2c1=O	0.6	2.5	0.5	31.6*	5.3
Cc1ccc(-c2cc(C(F)F)nc(NCc3cccs3)n2)cc1	-3.5	3.4	1.3	11.0	-5.0
Cc1c(Cl)c(C(=O)NC2C3CC4CC(C3)CC2C4)nn1C (centres undefined)	-1.7	8.9	-0.7	-11.5	-13.5
Cc1cccc(Cn2c(CNS(=O)(=O)c3ccc(Cl)s3)nc3cccnc32)c1	x	-1.6	-0.8	x	x
C=CCc1cc(Cl)ccc1OCCNCCN1CCOCC1	-1.5	-23.9	-0.3	-30.8	-10.4
Fc1ccc2nc(-c3ccccc3)ccc2c1	-2.9	x	x	x	-7.2
CC1CCc2cc(F)ccc2N1C(=O)C12CCC(C)(C(=O)O1)C2(C)C (centres undefined)	-3.2	-5.4	0.0	32.0*	0.7
Cc1ccc2oc(=O)cc(CN3CCN(C/C=C/c4ccccc4)CC3)c2c1	-3.1	-18.2	-0.7	58.4*	-21.5
SMILES	D2 ag-1	D2 PAM-1	D2 ag-2	D2 antagonist	D2 PAM-2
CCOc1ccccc1NC(=O)CSc1nnnn1-c1ccccc1	0.4	-1.7	1.7	31.1*	-6.7
COc1ccc(C23CC4CC(CC(C4)C2)C3)cc1C(=O)NCCN(C)C	-5.8	-15.1	-0.8	33.5*	-61.7
CSc1ncccc1C(=O)OCc1c(F)cccc1Cl	-3.0	30.3*	1.9	-10.5	7.5
Cc1cc(O)c(N=Nc2ccc(C(=O)O)cc2)cc1C	-2.7	x	x	x	-0.6
CCOC(=O)c1sc(NC(=S)NC(=O)c2ccco2)nc1C	-6.3	23.3	-1.0	-10.8	4.6
CC1(C)CC(=O)C(N=Nc2cc(S(=O)(=O)N3CCOCC3)ccc2Cl)=C(O)C1	5.6	13.9	-0.3	8.4	-1.7
Cc1[nH]c(=O)c(C#N)cc1-c1csc(-c2ccccc2)n1	-1.8	-3.7	0.8	38.7*	-23.8
Cc1cc(=O)n(CC(C)O)c(O)c1C#N (centres undefined)	4.9	5.8	-0.9	-22.3	61.8*
CC(CC(=O)N1CCN(C(=O)c2ccccc2)CC1)c1ccccc1 (centres undefined)	1.2	-4.8	0.6	38.0*	-1.3
O=C(CN1CCN(c2ccccn2)CC1)Nc1ccc(Oc2ccccc2)cc1	49.9*	x	x	x	10.2
COc1ccc(OC)c(NC(=O)CSc2nc(O)cc(=O)n2CC(C)C)c1	-0.9	x	x	x	-4.5
COc1ccccc1NC(=O)CC(=O)CSc1nnc(-c2ccc(C)cc2)n1C	-1.3	-5.0	-0.3	-3.8	-18.1
O=C(CSc1n[nH]c(=O)[nH]c1=O)c1ccc(Cl)cc1Cl	-0.5	16.4	0.1	5.0	-2.2
Clc1ccc(-c2ccc(CN3CCCCC3)o2)cc1	-2.9	-27.7	0.5	78.2*	-66.1
O=[N+]([O-])c1ccccc1OCCNCc1ccccc1	1.5	-31.4	23.2	78.1*	-76.2
CC(NC(=O)Cn1cccc1C(=O)c1ccccc1)c1ccc2c(c1)OCCO2 (centres undefined)	-1.5	33.7*	-0.1	9.4	-6.1
COc1ccc(C(CC(=O)c2ccccc2)S(=O)(=O)c2ccc(C)cc2)cc1 (centres undefined)	-2.6	5.7	9.4	7.0	-9.9
Cc1cc(N2C(=O)C(O)=C(C(=O)c3ccco3)C2c2cccc(Cl)c2)no1 (centres undefined)	-1.1	-2.2	0.3	6.2	-4.5
Cc1ccc(CN2CCN(/N=C/c3cccs3)CC2)cc1	-1.2	-24.6	-0.7	33.8*	-29.6
CCCc1cc(=O)n2[nH]c(C)c(-c3ccccc3)c2n1	-8.5	x	x	x	-39.5
CCOC(=O)C1(CCOc2ccccc2)CCN(Cc2cccc(-n3cccn3)c2)CC1	6.0	-20.3	0.0	-1.4	-19.5
N#Cc1c(N)sc(=S)c2c1CCN(Cc1ccccc1)C2	x	9.8	0.8	31.6*	x
Nc1c2nc(-c3ccccc3Cl)[nH]c(=O)c2nc(=O)n1-c1ccccc1	-4.2	6.6	1.6	0.7	-13.2
COc1ccc(OCC(O)CN2C(=O)NC(C)(C)C2=O)cc1 (centres undefined)	-1.1	-7.9	-0.3	31.1*	-2.6
COCCNc1nc(N)c([N+](=O)[O-])c(NCC2CCCO2)n1 (centres undefined)	-16.3	-4.0	0.9	1.1	-3.7
CC(C)OCCCN(C)C1CCN(S(=O)(=O)c2ccc(-c3cc(C(F)(F)F)no3)s2)CC1	0.8	18.0	-0.4	27.9	-23.3
C/C(O)=C(/C=Nc1ccccc1)C(=O)Nc1ccccc1	-2.5	11.0	1.2	33.0*	-0.9

Source: PubChem BioAssay (National Center for Advancing Translational Sciences (NCATS))
